About 1,200 (3.2%) of roughly 38,000 compounds showed an effect of 50% or more. The median lay at about -58%. The sample as a whole holds a higher share of strong results than the screen did.
test system: Plasmodium falciparum; assay: Calibr Malaria Delayed Death Assay SOP; format: functional, organism-based; parameters: scale not given: in the data most compounds retested in dose-response had high values; conditions: concentration 4.99e-06 (unit not given; other assays of the set use mol/L)

Row | Compound | Percent Effect
1 | CCOCc1ncn2c1CN(C(=O)Nc1cccc(F)c1)CC2 | -77.13%
2 | Clc1cc(NCc2ccncc2)nc2[nH]ccc12 | 63.3%
3 | COCc1nc(N2CC[C@H](N(C)C)C2)c2cnn(C)c2n1 | -79.09%
4 | CCOc1ncccc1CNC(=O)c1cc(C)on1 | -34.12%
5 | COCC(=O)NCC1CCN(Cc2ccsc2)CC1 | -175%
6 | O=C(O)C(F)(F)F.O=C([C@@H]1C[C@@H]2CCN(C3CCOCC3)C[C@H]2O1)N1CCOCC1 | -14.29%
7 | CCN1CCC2(CC1)CC(CC(=O)N(C)C)c1ccc(F)cc12 (stereo not drawn) | -67.07%
8 | Cc1ccc(OCC(C)NS(=O)(=O)Cc2ccon2)cc1 (stereo not drawn) | -50.51%
9 | CC(C)Nc1nc2c(c(NC3CC3)n1)CCN(Cc1nccn1C)CC2.O=C(O)C(F)(F)F | 75.38%
10 | O=C(c1cccc(CNS(=O)(=O)c2ccccc2F)c1)N1CCCC1 | -96.06%
11 | Cc1cc2nc(C(C)C)cc(N3CCN(c4ccc(O)cc4)CC3)n2n1 | -69.46%
12 | O=C(CN1CCc2cncnc2C1)NCCOc1cccc(Cl)c1 | -29.73%
13 | CCCN1CCCn2nc(CNS(=O)(=O)c3ccc(F)cc3)cc2C1 | -65.3%
14 | O=C(NCCN1CCCCC1)c1cccc(Cl)c1Cl | 47.98%
15 | COc1ccc(CN2C[C@@H]3OCCN(CCN4CCCC4)[C@@H]3C2)cc1.O=C(O)C(F)(F)F.O=C(O)C(F)(F)F.O=C(O)C(F)(F)F | 62.07%
16 | Cc1ccc(OC2(C(=O)N(C)Cc3ccoc3)CCNCC2)cc1 | 63.87%
17 | CCCS(=O)(=O)N1CCOC2(CCCN(c3ccccn3)C2)C1.O=C(O)C(F)(F)F (stereo not drawn) | -72.32%
18 | CCOCC1CN(S(=O)(=O)C2CC2)Cc2ncn(CC3CC3)c21 (stereo not drawn) | -12.84%
19 | C[C@]1(O)CN(Cc2ncc[nH]2)CC[C@@H]1Oc1cccc(F)c1 | -12.82%
20 | CNC(=O)NC(C)c1c(F)cccc1Cl (stereo not drawn) | -107.4%

Row | Compound | Percent Effect
21 | COc1ccc(F)c(CN2CCCC(O)(CNCC(C)(C)C)C2=O)c1 (stereo not drawn) | 48.73%
22 | COc1cccc(C(=O)N2CCN(CC(O)c3ccccc3)CC2)c1 (stereo not drawn) | -38.78%
23 | CC1(C)CN(C(CNS(C)(=O)=O)c2ccc(Cl)cc2)CCO1 (stereo not drawn) | -25.75%
24 | c1ccc2oc(CN3CCCCC3Cn3cncn3)nc2c1 (stereo not drawn) | -88.89%
25 | CC(C)c1ccc(NC(=O)c2ncc(C(N)=O)cc2Cl)cc1 | -172.5%
26 | CCC(=O)N1CCCC1c1csc(Nc2cnccn2)n1 (stereo not drawn) | -46.83%
27 | Clc1ccccc1C1(c2ccnc(C3CC3)n2)CCNCC1 | 72.39%
28 | O=C(NC1CCNC1)C1(N2CCCCC2)Cc2ccccc2C1 (stereo not drawn) | 33.42%
29 | CN(C)C1CCCN(C(=O)NCCc2cc(F)ccc2F)C1 (stereo not drawn) | -83%
30 | Cc1cc(N(Cc2cccnc2)C2CC2)n2nc(C(F)(F)F)nc2n1 | 22.81%
31 | CCN1CC(CN2CCOCC2)Oc2ncccc2C1=O (stereo not drawn) | -121.7%
32 | O=C(O)C(F)(F)F.O=C(O)C(F)(F)F.c1ccc(COC[C@@H]2CCC[C@]23CN(Cc2nccs2)CCO3)nc1 | -24.57%
33 | O=C(O)C(F)(F)F.O=C(O)C(F)(F)F.O[C@@H]1CCN(CC2CCOC2)[C@H]1Cc1cccnc1 (stereo partly drawn) | -68.9%
34 | COc1ccccc1CN(Cc1cccc(C)c1)C(=O)[C@@H](N)CC(=O)O | -17.66%
35 | Cc1cccc(NC(=O)[C@@H]2CCCN2Cc2nc3ccccc3o2)n1 | -70.67%
36 | CNC(=O)N1CCC(NC(=O)c2cnn(C)c2)CC1 | -113.2%
37 | COc1ccc(CN2CC[C@@H](O)[C@@H]2Cc2cnn(C)c2)cc1.O=C(O)C(F)(F)F | -130.2%
38 | O=c1ncn(-c2ccc(F)cc2)c2ncccc12 | -138.9%
39 | COCCN(Cc1sccc1C)C(=O)C1CCN(C(C)C)CC1 | 57.24%
40 | Cn1ccnc1CN1CCCN(C(=O)c2ccc(Cl)o2)CC1 | -26.42%

Row | Compound | Percent Effect
41 | COC(=O)N1CCCCC1C(=O)N1CCN(c2cccnc2)CC1 (stereo not drawn) | -94.01%
42 | Cc1ccnc(N2CCCC(c3nncn3C3CC3)C2)n1 (stereo not drawn) | -51.92%
43 | Cc1ncnc(N2CCCN(c3nc4ccccc4s3)CC2)c1C | -444.8%
44 | CCC(CNC(=O)c1cncc(Br)c1)N1CCc2ccccc2C1 (stereo not drawn) | 65.67%
45 | COc1ncccc1CN1C[C@@H]2COC[C@]2(COc2ccccn2)C1.O=C(O)C(F)(F)F.O=C(O)C(F)(F)F.O=C(O)C(F)(F)F | -20.51%
46 | CN1CCCN(C(=O)c2ccnn2-c2ccc3ccccn23)CC1.O=C(O)C(F)(F)F | 69.35%
47 | COCC(O)CNc1ccc(C#N)cc1C(F)(F)F (stereo not drawn) | -11.9%
48 | N#Cc1ccccc1CN1CCc2sccc2C1 | -109.2%
49 | CC(C)OCCCNC(=O)NCc1cccc(-n2ccnc2)c1 | -80.58%
50 | Cc1cc(C)nc(NC2CCc3nc(C)nn3C2)n1 (stereo not drawn) | -11.11%
51 | Cc1cccnc1[C@H](C)NC(=O)c1cccc(CC2CCNCC2)c1 | 7.759%
52 | Cl.Cl.NCC1[C@H]2CN(CCc3ccccc3)C[C@@H]12 (stereo partly drawn) | 86.43%
53 | O=C(NCCc1nnc2n1CCC2)NC1(c2cccc(F)c2)CC1 | -62.64%
54 | Cc1nnn2c1COC(CNC(=O)c1cccn1C)C2 (stereo not drawn) | -28%
55 | Cc1occc1C(=O)N1C[C@@H]2OCCN(CCN3CCCC3)[C@@H]2C1.O=C(O)C(F)(F)F.O=C(O)C(F)(F)F | -96.04%
56 | CC(C)[C@@H]1CN(CCOc2ccccc2)C[C@H]1NS(=O)(=O)N(C)C | 40.07%
57 | CCn1ncnc1CN1CCC(CNC(=O)c2cccc(C)c2)C1 (stereo not drawn) | -152.4%
58 | O=C(Cc1ccn[nH]1)N1CCc2cc(Br)sc2C1 | -31.09%
